According to PubChem BioAssay (EPA / NIEHS):
Inconclusive results are not listed. Active and inactive are the calls of the source. The calls were made as follows: active = hit-call score of the fitted dose curve at least 0.9, where 1 is the maximum; inconclusive = response in the unintended direction; inactive = score below 0.9.

molecular target: Estrogen receptor (Homo sapiens) + Estrogen receptor beta (Homo sapiens) (UniProt P03372+Q92731); assay: OT_ER_ERaERb_0480: Odyssey Thera (OT) 8-hour HEK293T Protein-Complementation Assay for Estrogen Receptor-alpha/-beta Heterodimer (AID 2283352)
Procedure: OT_ER_ERaERb_0480 is a cell-based assay that uses HEK293T, a human kidney cell line, with measurements taken at 8 hours after chemical dosing in a 384-well plate.OT_ER_ERaERb_0480 is one of one assay component(s) measured or calculated from the OT_ER_ERaERb_0480 assay. It is designed to make measurements of protein fragment complementation, a form of binding reporter, as detected with fluorescence intensity signals by Protein-fragment Complementation technology.Data from the assay component OT_ER_ERaERb_0480 was analyzed into 1 assay endpoint. This assay endpoint, OT_ER_ERaERb_0480, was analyzed in the positive analysis fitting direction relative to DMSO as the negative control and baseline of activity. Using a type of binding reporter, measures of receptor for gain-of-signal activity can be used to understand the binding at the pathway-level as they relate to the gene ESR1 and ESR2. Furthermore, this assay endpoint can be referred to as a primary readout, because the performed assay has only produced 1 assay endpoint. To generalize the intended target to other relatable targets, this assay endpoint is annotated to the nuclear receptor intended target family, where the subfamily is steroidal.
Protein-fragment complementation assay, or PCA, is a method for the identification and quantification of protein-protein interactions. In the PCA, the proteins of interest ("bait" and "prey") are each covalently linked to fragments of a third protein (e.g. DHFR, which acts as a "reporter"). Interaction between the bait and the prey proteins brings the fragments of the reporter protein in close proximity to allow them to form a functional reporter protein whose activity can be measured. […] Fluorescent signal in the basal state of the assay is very low and is primarily punctuate and cytoplasmic. Modulation of this assay is quantified as an increase in mean fluorescence intensity in the nucleus (for agonists) or in the nucleus and cytoplasm (antagonists) relative to vehicle controls, and can be quantified on a high content imaging device or a laser scanning cytometer. The latter instrument is favored for this assay because of the rapid mode of data acquisition, the ability to acquire data from the entire cell population in a well (as opposed to a fraction of the well on the high content devices) and the larger dynamic range typically achieved with this instrument. To assess sensitivity of the ER alpha/ER beta LBD assay to ligand, cells were treated with the ER agonist 17- beta-estradiol (E2) in 10-point concentration- response format for 8 hours and monitored response on a laser scanning plate cytometer (Acumen eX3; TTP Lab Tech).

Estrogen receptor (Homo sapiens) + Estrogen receptor beta (Homo sapiens), sequence (P03372 whole entry, looked up, the tested form may be a part): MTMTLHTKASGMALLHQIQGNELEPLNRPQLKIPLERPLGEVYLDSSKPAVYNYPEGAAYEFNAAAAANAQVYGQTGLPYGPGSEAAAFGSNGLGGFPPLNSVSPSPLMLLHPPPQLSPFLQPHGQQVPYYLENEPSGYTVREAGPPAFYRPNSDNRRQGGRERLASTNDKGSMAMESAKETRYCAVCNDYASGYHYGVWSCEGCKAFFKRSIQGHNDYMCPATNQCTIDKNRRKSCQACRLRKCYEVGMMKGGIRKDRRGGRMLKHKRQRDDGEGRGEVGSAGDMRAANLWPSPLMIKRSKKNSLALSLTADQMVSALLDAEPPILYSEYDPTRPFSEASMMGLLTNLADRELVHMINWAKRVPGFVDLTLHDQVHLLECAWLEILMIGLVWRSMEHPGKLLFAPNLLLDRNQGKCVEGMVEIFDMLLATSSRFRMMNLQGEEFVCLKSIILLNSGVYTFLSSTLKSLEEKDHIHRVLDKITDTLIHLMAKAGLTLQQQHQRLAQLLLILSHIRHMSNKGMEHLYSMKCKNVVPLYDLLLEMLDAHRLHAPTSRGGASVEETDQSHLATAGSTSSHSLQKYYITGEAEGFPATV
Estrogen receptor (Homo sapiens) + Estrogen receptor beta (Homo sapiens), sequence (Q92731 whole entry, looked up, the tested form may be a part): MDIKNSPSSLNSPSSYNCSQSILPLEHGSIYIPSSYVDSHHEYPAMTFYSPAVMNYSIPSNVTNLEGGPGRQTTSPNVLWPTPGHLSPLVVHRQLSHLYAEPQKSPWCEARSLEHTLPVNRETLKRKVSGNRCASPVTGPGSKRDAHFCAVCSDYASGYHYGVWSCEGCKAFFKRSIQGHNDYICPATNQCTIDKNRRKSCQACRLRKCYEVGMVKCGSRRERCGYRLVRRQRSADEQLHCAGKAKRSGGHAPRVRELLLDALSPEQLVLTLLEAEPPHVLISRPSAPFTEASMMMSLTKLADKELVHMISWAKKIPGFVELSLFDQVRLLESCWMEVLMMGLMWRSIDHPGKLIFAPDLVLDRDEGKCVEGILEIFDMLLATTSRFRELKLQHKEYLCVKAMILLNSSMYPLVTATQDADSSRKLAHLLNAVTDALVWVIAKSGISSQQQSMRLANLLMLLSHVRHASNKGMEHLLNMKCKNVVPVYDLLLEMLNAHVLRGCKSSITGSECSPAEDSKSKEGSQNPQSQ

**Q.** With CCC(C)Nc1c([N+](=O)[O-])cc(C(C)(C)C)cc1[N+](=O)[O-] (stereo unspecified) as the compound, how does the AC50 read?
**A.** 34.7 µM (active)

**Q.** For CC1(c2ccc(Oc3ccccc3)cc2)OC(=O)N(Nc2ccccc2)C1=O (stereo unspecified), which outcome is on record?
**A.** inactive

**Q.** For CC(C)OC(=O)Nc1cccc(Cl)c1, which outcome is on record?
**A.** inactive

**Q.** Which outcome does the source give for O=[N+]([O-])/N=C1\NCCN1Cc1ccc(Cl)nc1 here?
**A.** inactive

**Q.** How did the outcome turn out when O=[N+]([O-])c1c(Cl)c(Cl)c(Cl)c(Cl)c1Cl was run?
**A.** inactive

**Q.** How did the outcome turn out when C[C@H]1[C@H](c2ccc(Cl)cc2)SC(=O)N1C(=O)NC1CCCCC1 was run?
**A.** inactive

**Q.** For Clc1ccccc1-c1nnc(-c2ccccc2Cl)nn1, which outcome is on record?
**A.** inactive

**Q.** Which outcome does the source give for CC1(C)C(C=C(Cl)Cl)C1C(=O)OC(C#N)c1ccc(F)c(Oc2ccccc2)c1 (stereo unspecified) here?
**A.** inactive

**Q.** How did the outcome turn out when CNC(=O)Oc1ccccc1OC(C)C was run?
**A.** inactive

**Q.** For O=C1c2ccccc2C(=O)N1SC(Cl)(Cl)Cl, which outcome is on record?
**A.** inactive

**Q.** How did the outcome turn out when COP(=O)(OC)OC=C(Cl)Cl was run?
**A.** inactive

**Q.** How did the outcome turn out when N#CN was run?
**A.** inactive

**Q.** How did the outcome turn out when CNC(=O)/C=C(\C)OP(=O)(OC)OC was run?
**A.** inactive

**Q.** How did the outcome turn out when CCOC1Oc2ccc(OS(C)(=O)=O)cc2C1(C)C (stereo unspecified) was run?
**A.** inactive

**Q.** CCC(C)(C)C(=O)OC1=C(c2ccc(Cl)cc2Cl)C(=O)OC12CCCCC2 was tested. Which outcome did it give?
**A.** inactive

**Q.** How did the outcome turn out when COP(=S)(OC)Oc1ccc(SC)c(C)c1 was run?
**A.** inactive

**Q.** With O=C(NC(=O)c1c(F)cccc1F)Nc1ccc(OC(F)(F)C(F)OC(F)(F)F)c(Cl)c1 (stereo unspecified) as the compound, how does the outcome read?
**A.** inactive

**Q.** COc1nn(CSP(=S)(OC)OC)c(=O)s1 was tested. Which outcome did it give?
**A.** inactive

**Q.** With CCC(C)(NC(=O)c1cc(Cl)c(C)c(Cl)c1)C(=O)CCl (stereo unspecified) as the compound, how does the outcome read?
**A.** inactive

**Q.** How did the outcome turn out when COP(=S)(OC)Oc1ccc([N+](=O)[O-])cc1 was run?
**A.** inactive

**Q.** CNC(=O)Oc1cccc(N=CN(C)C)c1 was tested. Which outcome did it give?
**A.** inactive
